Measurements reported in PubChem BioAssay AID1159580 (chemical genetic matrix, 2015).
Where “and” joins values, the source holds several entries; their conditions need not be identical. Identical values can stand only once. About 2,000 (36%) of roughly 5,500 compounds were called active. Not shown: some 18% with an inconclusive outcome. Cut-off read from the data, not from the text of the source: active = normalized growth mostly below about 0.91 (no sharp cut-off); inconclusive = no clear call, values can overlap the other calls; inactive = mostly above about 0.92. Some of the results follow.

Experiment: chemical genetic growth profiling, strain panel (AID 1159580);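 note: tested at 20 µM; growth read once vehicle control cultures reached saturation at 30 °C; 1 = growth at the plate median or of vehicle wells; lower values mean less growth of the strain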
Settings: S. cerevisiae deletion strains, growth OD

Measured: normalized growth

O=C(Nc1ccccc1)Nc1ccccc1
inactive: locus YAL021C, strain ccr4, active compounds read low 0.977 | locus YAL026C, strain drs2, active compounds read low 0.951 | locus YAL030W, strain snc1, active compounds read low 0.992 | locus YBL061C, strain skt5, active compounds read low 0.967 | locus YBR009C, strain hhf1, active compounds read low 0.957 | locus YBR021W, strain FUR4, active compounds read low 0.935 | locus YBR023C, strain chs3, active compounds read low 0.954 | locus YBR171W, strain sec66, active compounds read low 0.954 | locus YBR229C, strain ROT2, active compounds read low 1 | locus YBR231C, strain swc5, active compounds read low 0.942 | locus YBR279W, strain paf1, active compounds read low 0.973 | locus YCL011C, strain gbp2, active compounds read low 0.93 | locus YCL016C, strain dcc1, active compounds read low 0.943 | locus YCL029C, strain bik1, active compounds read low 1.02 | locus YCL069W, strain vba3, active compounds read low 0.983 | locus YCR088W, strain abp1, active compounds read low 0.971 | locus YDL005C, strain med2, active compounds read low 0.956 | locus YDL035C, strain GPR1, active compounds read low 1.1 | locus YDL040C, strain nat1, active compounds read low 0.978 | locus YDL101C, strain DUN1, active compounds read low 0.998 | locus YDL185W, strain tfp1, active compounds read low 0.99 | locus YDL192W, strain arf1, active compounds read low 0.978 | locus YDR001C, strain nth1, active compounds read low 0.968 | locus YDR069C, strain doa4, active compounds read low 0.964 | locus YDR101C, strain arx1, active compounds read low 0.983 | locus YDR137W, strain rgp1, active compounds read low 0.955 | locus YDR150W, strain NUM1, active compounds read low 1.03 | locus YDR159W, strain sac3, active compounds read low 1.04 | locus YDR162C, strain NBP2, active compounds read low 1.1 | locus YDR195W, strain ref2 0.991 | locus YDR297W, strain sur2, active compounds read low 0.969 | locus YDR318W, strain mcm21, active compounds read low 0.989 | locus YDR334W, strain swr1, active compounds read low 0.959 | locus YDR335W, strain msn5, active compounds read low 0.952 | locus YDR388W, active compounds read low 0.991 | locus YDR392W, strain spt3, active compounds read low 0.932 | locus YDR502C, strain sam2, active compounds read low 0.977 | locus YEL003W, strain gim4, active compounds read low 0.977 | locus YEL037C, strain rad23, active compounds read low 0.97 | locus YEL061C, strain CIN8 (second series), active compounds read low 0.97 | locus YER015W, strain faa2, active compounds read low 0.957 | locus YER016W, strain bim1, active compounds read low 0.962 | locus YER110C, active compounds read low 0.967 | locus YER111C, strain swi4, active compounds read low 0.974 | locus YER155C, strain BEM2 (second series), active compounds read low 0.978 | locus YER155C, strain BEM2, active compounds read low 1.01 | locus YER167W, strain BCK2, active compounds read low 1 | locus YFR010W, strain ubp6, active compounds read low 0.987 | locus YGL078C, strain dbp3, active compounds read low 0.98 | locus YGL086W, strain mad1, active compounds read low 0.977 | locus YGL167C, strain pmr1, active compounds read low 0.972 | locus YGL173C, strain kem1, active compounds read low 0.97 | locus YGL227W, strain vid30, active compounds read low 0.967 | locus YGL240W, strain doc1, active compounds read low 0.915 | locus YGL248W, strain PDE1, active compounds read low 1.08 | locus YGL253W, strain hxk2, active compounds read low 0.924 | locus YGR078C, strain PAC10, active compounds read low 1.07 | locus YGR135W, strain pre9, active compounds read low 0.985 | locus YGR252W, strain gcn5, active compounds read low 0.91 | locus YHR013C, strain ard1, active compounds read low 0.945 | locus YHR027C, strain rpn1, active compounds read low 0.967 | locus YHR030C, strain SLT2, active compounds read low 1.01 and 1.02 | locus YHR079C, strain IRE1 (second series), active compounds read low 0.995 | locus YHR079C, strain IRE1, active compounds read low 1 | locus YHR094C, strain hxt1, active compounds read low 0.975 | locus YHR129C, strain ARP1, active compounds read low 0.997 | locus YHR142W, strain chs7, active compounds read low 0.887 | locus YHR200W, strain rpn10, active compounds read low 0.997 | locus YIL066C, strain RNR3, active compounds read low 0.996 | locus YIL125W, strain kgd1, active compounds read low 0.977 | locus YIR030C, strain dcg1, active compounds read low 0.975 | locus YJL092W, strain hpr5, active compounds read low 0.969 | locus YJL095W, strain BCK1 (second series), active compounds read low 0.991 | locus YJL095W, strain BCK1, active compounds read low 1.09 and 1 | locus YJL115W, strain asf1, active compounds read low 0.932 | locus YJL129C, strain trk1, active compounds read low 0.998 | locus YJL134W, strain LCB3, active compounds read low 1 | locus YJL154C, strain vps35, active compounds read low 0.965 | locus YJL164C, strain tpk1, active compounds read low 0.961 | locus YJL166W, strain qcr8, active compounds read low 0.952 | locus YJL168C, strain set2, active compounds read low 0.98 | locus YJL187C, strain SWE1 (second series), active compounds read low 0.99 | locus YJR066W, strain TOR1, active compounds read low 0.95
active: locus YDL074C, strain BRE1, active compounds read low 1.28 [resistant] | locus YIL073C, strain SPO22, active compounds read low 1.38 [resistant]
